PubChem BioAssay AID588335 (The Scripps Research Institute Molecular Screening Center, 2011)
The campaign covered roughly 360,000 compounds. About 4,500 (1.2%) were called active. The full list was thinned out, with actives kept by preference. A number with no mark means an inactive call. Rule as the data show it: active = inhibition above about 30%; inactive = the rest.

Test: inhibition of GDH and TPI enzymes – biochemical, absorbance, full deck, artefact control for M. tuberculosis FBA inhibitor project, primary screen (AID 588335);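 also: 0% = DMSO wells and 100% = wells lacking the enzyme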
Conditions: GDH-TPI coupled enzyme counterscreen, NADH absorbance; at 4.8 µM; hits give high values
Compound `CC1(C)COC(c2cccn2Cc2ccccc2Cl)=N1` has an inhibition of 12.7%.
For `Cc1c(O)c(C)c2c(c1O)C(=O)C[C@@H](c1ccccc1)O2`, the inhibition was 31% (active).
With `O=C(NCc1ccco1)/C(=C\c1cccc([N+](=O)[O-])c1)NC(=O)c1ccco1` the inhibition was 16.8%.
`O=C1NC(c2ccccc2)Cc2ccncc21` (stereo not given) showed an inhibition of 13.4%.
For `O=C1N=C(N2CCOCC2)S/C1=C\C=C/c1ccccc1`, the inhibition was 31.1% (active).
Work on `COC(=O)c1cc(S(=O)(=O)N2CCC(C(N)=O)CC2)oc1C` yielded an inhibition of 0.74%.
With `COc1cc2c(cc1OC)/C(=C/C(=O)c1ccc(NC(C)=O)cc1)NCC2` the inhibition was 14%.
For `CN1CCN(C(=O)/C(=C\c2ccc3c(c2)OCO3)NC(=O)c2cccs2)CC1`, the inhibition was 13.8%.
In the case of `COc1ccc(OC)c(-n2cc3c(=O)n(C)c(=O)n(C)c3c2)c1`, the inhibition is reported as 17.5%.
`CCN(C[C@H]1N[C@@](CC)(C(=O)OC)[C@H]2C(=O)N(C)C(=O)[C@@H]12)C(=O)Nc1ccc(F)cc1` showed an inhibition of 0%.
With `COc1ccc(C(=O)N/N=C2\CCS(=O)(=O)c3ccc(F)cc32)cc1OC` the inhibition was 32.9% (active).
Work on `O=C(CCNC(=O)c1ccccc1)NN=Cc1ccc(Br)o1` yielded an inhibition of 8.77%.
With `COc1cc(C=NC2CCCCC2)ccc1O` the inhibition was 32.4% (active).
With `CCN(CC)c1ccc(/C=N/Nc2nc(C)cc(=O)[nH]2)cc1` the inhibition was 37.7% (active).
Compound `O=C(CNc1cccc(S(=O)(=O)N2CCCCC2)c1)Nc1ccccc1F` has an inhibition of 5.6%.
Work on `C=C1C2C[C@H](O)C(C)(C)[C@@]2(O)[C@H](O)C[C@]23C[C@@](C)(O)[C@H](CC[C@H]12)[C@H]3O` (stereo not given in full) yielded an inhibition of 5.18%.
Work on `Cc1ccccc1-n1cc(CNC(=O)CC2C(=O)NCCN2C/C=C/c2ccccc2)cn1` (stereo not given) yielded an inhibition of -1.22%.
In the case of `CN(C)c1ccc(/C=N/NC(=O)c2ccc(Cn3cc(Br)cn3)o2)cc1`, the inhibition is reported as 30.7% (active).
`O=c1cccc(-c2ccc(Br)cc2)o1` showed an inhibition of 17.6%.
For `CNC(=S)N/N=C/c1cn(Cc2ccc(C)cc2)c2ccccc12`, the inhibition was 37% (active).
With `Cc1ccc(C(=O)N/C(=C/C=C/c2ccccc2)C(=O)NCc2ccco2)cc1` the inhibition was 48.9% (active).
In the case of `Cc1ccc(S(=O)(=O)N2CCOCC2)cc1C(=O)NC(=S)N(Cc1ccccc1)C(C)C`, the inhibition is reported as -2.59%.
With `C=CCn1c(CCNC(=O)c2cccs2)n[nH]c1=S` the inhibition was -2.53%.
`C=CCOc1ccc(/C=N/n2cncn2)cc1OC` showed an inhibition of 19.5%.
In the case of `CC(Oc1ccccc1[N+](=O)[O-])C(=O)N/N=C/c1ccoc1` (stereo not given), the inhibition is reported as 5.72%.
`NC(N)=NCCCc1cn(CC(=O)N2CCNCC2)nn1` showed an inhibition of 1.79%.
Work on `Cc1ccnc(NC(=O)c2ccc(Cl)c([N+](=O)[O-])c2)c1` yielded an inhibition of 8.28%.
For `Nc1ccccc1-c1nc2ccncc2[nH]1`, the inhibition was 17.8%.
In the case of `COc1ccc(/C=C(/NC(=O)c2ccco2)C(=O)Nc2ccc(C(C)=O)cc2)cc1`, the inhibition is reported as 33.5% (active).
With `O=C(Nc1cccc(F)c1)[C@@H]1CCCN1` the inhibition was -7.69%.
With `CCOC(=O)c1cc2cc(C)ccc2[nH]1` the inhibition was 8.07%.
With `COC(=O)c1ccc(COc2ccc(/C=C/C(=O)c3ccc(OC)c(CSCC(=O)O)c3)cc2OC)cc1` the inhibition was 7.37%.
With `COc1ccc(C(=O)COC(=O)c2nn(C)c(=O)c3ccccc23)c(OC)c1` the inhibition was -0.9%.
`O=C(NC1CCC(O)CC1)c1ccc(S(=O)(=O)NCc2ccco2)cc1` (stereo not given) showed an inhibition of 11.2%.
Compound `O=C(CCc1ccc(S(=O)(=O)N2CCOCC2)cc1)OCC(=O)c1ccc(Br)cc1` has an inhibition of -6.33%.
For `C/C(=N\NC(=O)c1cc(-c2ccc(O)cc2)nc2ccccc12)c1cccnc1`, the inhibition was 30.9% (active).
Compound `c1ccc(-c2nnc3n2NC(c2ccc4c(c2)OCO4)S3)cc1` (stereo not given) has an inhibition of 17.1%.
For `NC(=O)Cn1cc(/C=N\NS(=O)(=O)c2ccccc2)c2ccccc21`, the inhibition was 8.87%.
In the case of `CCN(C(=O)COC(=O)c1cc(S(=O)(=O)N2CCc3ccccc32)ccc1OC)C1CCS(=O)(=O)C1` (stereo not given), the inhibition is reported as -2.55%.
Work on `Cc1ccc(Cc2nnc(SCC(=O)Nc3ccc(C)cc3C)[nH]c2=O)cc1` yielded an inhibition of 4.83%.
`CCCN(C(=O)CSc1nnc(N)s1)c1c(N)n(Cc2ccccc2)c(=O)[nH]c1=O` showed an inhibition of 2.63%.
`O=c1c2ccccc2nc2n1C(CSCc1ccccc1)CS2` (stereo not given) showed an inhibition of 2.03%.
In the case of `O=C1CCCC2=C1C(c1cccs1)n1nc(SCc3ccccc3)nc1N2` (stereo not given), the inhibition is reported as 19.9%.
`CCOc1ccc(C(=O)NCC(=O)N2CCCCCCC2)cc1OCC` gave an inhibition of -2.14%.
In the case of `CCCN(CC(=O)NC(=O)NC1CCCCC1)CC(=O)Nc1cc(Cl)ccc1Cl`, the inhibition is reported as -7.58%.
In the case of `COc1ccc(/C=C2\N=C3CCCN3C2=O)cc1`, the inhibition is reported as 45.7% (active).
Compound `O=c1c2ccccc2[nH]c(=S)n1-c1cccc(Cl)c1` has an inhibition of 9.09%.
Work on `COc1cc(C(=O)N2CCN(S(=O)(=O)c3ccc(C(C)C)cc3)CC2)ccc1OCC(=O)N1CCOCC1` yielded an inhibition of -5.56%.
For `O=C(NNC1=NCCC1)c1cccc(S(=O)(=O)N2CCCCC2)c1`, the inhibition was 5.45%.
Compound `Cc1ccc(CNC(=O)CCNC(=O)Cn2ccc3ccccc3c2=O)cc1` has an inhibition of 7.19%.
For `Clc1cccc(-c2nc3nc4ccccc4nc3n2Cc2ccco2)c1`, the inhibition was 33.2% (active).
Compound `Cc1ccc2c(c1)C1C[N+](C)(CC(=O)c3ccccc3)CCC1N2C(=O)c1ccccc1Cl` (stereo not given) has an inhibition of -8.62%.
`CCOC(=O)C(Sc1ncc(C#N)c(N)n1)C(C)C` (stereo not given) showed an inhibition of 5.66%.
Work on `S=C(NCC1CCCO1)N1CCN(c2ccc(Cl)c(Cl)c2)CC1` (stereo not given) yielded an inhibition of -2.84%.
In the case of `O=C(NCc1ccco1)/C(=C/c1cccc([N+](=O)[O-])c1)NC(=O)c1ccco1`, the inhibition is reported as -4.48%.
In the case of `CC(NC(=O)c1ccc(Cl)cc1)C(=O)N1CCCCC1` (stereo not given), the inhibition is reported as 8.65%.
`Oc1ccc(/C=N/N(Cc2ccccc2)c2ccccc2)cc1` gave an inhibition of 11.2%.
`CCc1nn(CCCC(=O)Nc2ccc(C)cc2C)c(=O)c2cc3occc3n12` showed an inhibition of 5.68%.
`COc1ccc(CCC(=O)N2CCN(S(=O)(=O)c3ccc(OC)cc3)CC2)cc1` gave an inhibition of 1.81%.
`COC(=O)C(C(=O)Nc1cccc(Cl)c1C)C1CCCC1` (stereo not given) gave an inhibition of 2.59%.
Work on `COc1ccc(CCNC2=CC(=O)CC(C)(C)C2)cc1` yielded an inhibition of 4.76%.
In the case of `COC(=O)C1(C)CC1(c1ccccc1)c1ccccc1` (stereo not given), the inhibition is reported as 4.61%.
`CCOc1ccc(/C=N\NC(=O)c2c(C)nc3cc(C)ccn23)cc1` showed an inhibition of 21.5%.
Work on `O=C(CNC(=O)Cc1ccccc1)NCC(=O)OCC(=O)c1ccccc1Cl` yielded an inhibition of 4.58%.
For `CC1Cc2ccccc2N1C(=O)c1cc2sccc2n1Cc1ccccc1` (stereo not given), the inhibition was -0.44%.
Compound `Nc1c(-c2ccc(F)cc2)cnn1C1CCS(=O)(=O)C1` (stereo not given) has an inhibition of 3.77%.
`N#Cc1c(-c2ccccc2)nc(SCc2cccc(C(F)(F)F)c2)[nH]c1=O` gave an inhibition of -3.35%.
`COc1cc(-c2n[nH]c(=S)n2Cc2ccccc2)cc(OC)c1OC` showed an inhibition of 3.29%.
Compound `Cc1cc(Cl)ccc1C(=O)C1CCCN(C(=O)c2ccc3c(c2)OCO3)C1` (stereo not given) has an inhibition of 4.42%.
Work on `Cc1cc(N(C)C)cc(C)[n+]1[O-]` yielded an inhibition of -1.57%.
With `O=C(N/N=C/c1ccc(O)cc1)/C(=C/c1ccc([N+](=O)[O-])cc1)NC(=O)c1ccccc1` the inhibition was 39% (active).
In the case of `Cc1cc(/C=N/n2cnnc2)c(C)n1-c1ccc2ncccc2c1`, the inhibition is reported as 15%.
For `Cc1c(NS(=O)(=O)c2cccc(C(=O)Nc3ccc(SC(F)F)cc3)c2)c(=O)n(-c2ccccc2)n1C`, the inhibition was 0.43%.
`COc1ccccc1-n1c(O)c(C=NC2CC2)c(=O)[nH]c1=O` gave an inhibition of -4.18%.
`O=C(CNC(=O)C(c1ccccc1)c1ccccc1)N/N=C\c1ccc2c(c1)OCO2` gave an inhibition of 6.25%.
For `COCCNC(=S)N/N=C/c1c(C)[nH]c2ccccc12`, the inhibition was 31% (active).
Compound `COc1ccc(Cl)cc1C=CC=Nc1ccc(S(N)(=O)=O)cc1` has an inhibition of 5.17%.
`COc1ccc(Cn2cc(CN3CCS(=O)(=O)N(Cc4ccc(-c5cccc(Cl)c5)cc4)C(C)C3=O)nn2)cc1` (stereo not given) gave an inhibition of 12.3%.
In the case of `CCCCN1C(=O)c2ccc(C(=O)Nc3ccc(S(=O)(=O)N(C)C)cc3)cc2C1=O`, the inhibition is reported as 2.95%.
Work on `CCC(C)(C)c1ccc(OCC(=O)N(C)C)c(C(C)(C)CC)c1` yielded an inhibition of 1.89%.
`CC(=O)N1CCc2cc(Br)cc(S(=O)(=O)CCC(=O)Nc3c(C)n(C)n(-c4ccccc4)c3=O)c21` gave an inhibition of 0%.
In the case of `CC(C)(C)c1csc(NC2=NS(=O)(=O)c3ccccc32)n1`, the inhibition is reported as 36.1% (active).
`Cc1cc(=O)[nH]c(Nc2cccc(Br)c2)n1` showed an inhibition of -6.37%.
In the case of `Cc1cc(=O)[nH]c(N/N=C/c2ccc3c(c2)OCCO3)n1`, the inhibition is reported as 46.9% (active).
With `CN(CCC1CCOCC1)Cc1cn[nH]c1-c1ccc(-c2ccccc2)cc1` the inhibition was 13%.
For `CCOC(=O)c1sc(=S)n(-c2cccc(OC)c2)c1N`, the inhibition was 33.3% (active).
With `CC1CCN(C2=NC(=O)/C(=C/c3cn[nH]c3-c3ccccc3)S2)CC1` the inhibition was 33.8% (active).
Work on `CCOc1nc(OCC)nc(-n2cc(-c3ccccc3)nn2)n1` yielded an inhibition of -5.88%.
With `Nc1ccc(-c2nnc(-c3ccc(-c4ccccc4)cc3)o2)cc1` the inhibition was 49.1% (active).
Compound `CN(C(=O)CSc1nc(C2CC2)nc2ccccc12)c1nc(-c2ccccc2)cs1` has an inhibition of 8.44%.
